CtBP-E1A inh: CtBP/E1A binding inhibition | 0.49% of 340,000 active | AlphaScreen GST-E1A/His-CtBP binding, 1536-well; stronger effect = lower value | AID 651724 | activity change, % (no concentration beside the values); in the data active = activity change below about -65%; inconclusive = mostly about -30% to -63%; also: % is scaled to controls: 0 for no effect and ±100 for the full control effect
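Steps: dispense buffer (Tris pH 8.0, NaCl 300 mM, TCEP 1 mM, BSA, Tween 20); add 5X protein mix (GST-E1A, His-CtBP, 125 nM each); pin 23 nL compound; 2 h at 37 °C, dark; add 5X beads (50 ug/mL); 1 h; read.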
CBFb RUNX1 block: inhibitors of human CBF-beta and RUNX1 interaction; Q01196+Q13951; AlphaScreen CBFb-His/RUNX1-biotin binding, biochemical; Potency, µM (titrated, usually from 59.8 µM), for inactives: at the highest dose activity, negative = inhibition, most hits filed as inhibitors; 230,000 tested, under 10 active; AID 1477; also: % of control where 0% means no effect
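CBFb-His/RUNX1-biotin, 30 nM each, preincubated 20 min RT; compound 15 min RT; Ni + streptavidin beads 50 ng each, 90 min RT; AlphaScreen read.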
Gal4-VP16 FLuc: inhibits Gal4-VP16 luciferase reporter, ROR gamma counter-screen | Drosophila S2 Gal4-VP16 UAS-luciferase, luminescence, 20 h | Potency, µM (highest dose often 53.6 µM), for inactives: at the highest dose activity, negative = inhibition, actives largely listed as inhibitors | 3.5% of 310,000 active;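 also: Gal4-VP16 expression switched on by copper sulfate through the metallothionein promoter; potency is read from the fitted curve at half-maximal effect; % is scaled to controls: 0 for no effect and ±100 for the full control effect; nearly all actives have a fitted effect of over 50% in size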
Six1-Eya2 inh: Six1/Eya2 interaction inhibition. Q15475+O00167. AlphaScreen GST-Six1/His-Eya2 binding, biochemical; stronger effect = lower value. activity change, % (no concentration beside the values). 0.56% of 360,000 active. AID 651725; in the data active = activity change below about -65%; inconclusive = mostly about -30% to -63%; also: % is scaled to controls: 0 for no effect and ±100 for the full control effect
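AlphaScreen luminescence read after one hour at 37 °C in darkness. Pin-transferred compounds met GST-Six1 and His-Eya2 protein (5X stock 250 nM/500 nM) plus glutathione donor and Ni-chelate acceptor beads (5X, 50 ug/mL).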
MBNL1-CUG inh: inhibitors of human MBNL1 binding to CUG repeat RNA; Potency, µM (highest dose often 57.5 µM), inactives show at the highest dose activity change, negative = inhibition, usual class: inhibitors; TR-FRET MBNL1-His/biotin-(CUG)12 binding, 665/545 ratio; 0.036% of 280,000 active; Q9NR56; AID 2675; active = well fitted inhibition curve with a large enough effect in the signal ratio, with a control signal flat, not every such curve was filed as active; inconclusive = small, poorly fitted or top-dose-only effect, or effect the other way, or a change in a side signal; inactive = no such curve, though single readings can be large or run the other way; the % refers to the signal ratio; also: potency is read from the fitted curve at half-maximal effect; % is scaled to controls: 0 for no effect and ±100 for the full control effect
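Compounds (final 92 nM to 58 uM) are added to His-tagged MBNL1 and biotin-(CUG)12, then terbium anti-His antibody and streptavidin-XL665 (5 nM final). After 60 min at room temperature, the 665/545 nm ratio is read.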
RORg inh: ROR gamma (mouse) transcription inhibition; P51450; Drosophila S2 Gal4-RORgamma UAS-luciferase reporter, 20 h; Potency, µM (series often up to 53.6 µM), without a hit: at the highest dose activity change, negative = inhibition, most hits filed as inhibitors; 5.4% of 310,000 active; AID 2551; also: potency is read from the fitted curve at half-maximal effect; % is scaled to controls: 0 for no effect and ±100 for the full control effect; nearly all actives have a fitted effect of over 60% in size
Target sequence (P51450 whole entry, looked up, the tested form may be a part): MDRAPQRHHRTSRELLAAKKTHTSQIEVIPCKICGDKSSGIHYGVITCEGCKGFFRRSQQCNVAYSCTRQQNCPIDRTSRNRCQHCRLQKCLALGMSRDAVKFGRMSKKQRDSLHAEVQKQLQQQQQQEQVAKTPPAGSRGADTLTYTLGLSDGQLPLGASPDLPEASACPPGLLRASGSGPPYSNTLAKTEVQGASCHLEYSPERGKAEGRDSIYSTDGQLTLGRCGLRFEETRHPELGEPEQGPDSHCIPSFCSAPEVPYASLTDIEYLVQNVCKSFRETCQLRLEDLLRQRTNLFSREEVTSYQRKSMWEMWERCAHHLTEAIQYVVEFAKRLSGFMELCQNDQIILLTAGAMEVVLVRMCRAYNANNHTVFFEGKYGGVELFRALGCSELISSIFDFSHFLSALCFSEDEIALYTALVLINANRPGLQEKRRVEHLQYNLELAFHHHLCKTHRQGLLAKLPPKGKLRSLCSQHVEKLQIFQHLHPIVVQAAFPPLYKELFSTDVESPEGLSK
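A Gal4/UAS one-hybrid system in insect cells: metallothionein-promoter Gal4–ROR gamma fusion plus Photinus luciferase reporter. Copper sulfate 700 uM final, 20 hr ambient incubation, luminescent detection after 10 min with reagent.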
Active calls of the source: *; ? = inconclusive; . = no result given; [ ] = dose if it differs, or a comment. Sampled rows, rich in hits. Any-hit rate of the full collection: about 5.5%. Unless noted, calls follow the shape of the dose curve; as a rule, active = well fitted curve in the direction sought with a large enough effect; inconclusive = small, poorly fitted or top-dose-only effect, or another doubt; inactive = no such curve, though single readings can be large; an effect the other way counts as inactive or inconclusive.

SMILES | CtBP-E1A inh | CBFb RUNX1 block | Gal4-VP16 FLuc | Six1-Eya2 inh | MBNL1-CUG inh | RORg inh
CN(C)c1ccc(-n2cccc2)cc1 | ? | -3% | 0% | -68* | -7% | -43%
O=C(N/N=C/c1ccco1)c1ccc(OCc2ccccc2)cc1 | 8 | ? | -19% | -5 | . | -12%
CCC1=NN(C(=O)c2ccc([N+](=O)[O-])cc2)C(O)(c2ccccc2)C1 (stereo unspecified) | -30 | . | ? | -16 | ? | -35%[1.91 µM]
COCCNC(=O)[C@H](C)/C=C(\c1cccnc1)C(NC(=O)OCc1ccccc1)c1ccc(C(=O)OC)cc1 (stereo partly specified) | . | 7% | -3% | . | . | 25%
COc1ccc(C2C3=C(CCCC3=O)Nc3nc(C(F)(F)F)nn32)cc1OC (stereo unspecified) | 2 | 19% | -12% | -2 | -5% | 4.5µM*
O=Cc1cc(N=Nc2ccccc2Cl)ccc1O | 1 | ? | 6% | -17 | 11% | 11µM*
C[C@H](NC(=O)c1nc[nH]c1C(=O)NC1CCN(C(=O)OC(C)(C)C)CC1)C(=O)OCc1ccccc1 | -2 | 12% | ? | -7 | 3% | 14µM*
O=C(O)c1cccc(NC(=O)c2cn(-c3ccccc3)nc2-c2cc3ccccc3o2)c1 | 6 | -9% | -7% | -17 | 9% | ?
Cc1cc(NC(=O)CSCC(=O)OCC(=O)c2ccc(Br)cc2)no1 | -1 | . | . | 3 | . | .
Cc1ccc(C(=O)Nc2nnc(-c3ccncc3)o2)cc1 | -22 | -6% | 5% | -23 | -5% | 0%
Cc1ccc(S(=O)(=O)N2CCN(S(=O)(=O)N3CCCCC3)CC2)cc1 | 6 | -2% | -7% | 6 | -5% | 31%
Cc1cccc(CNc2cc(-c3cccc(C#N)c3)ncn2)c1 | . | . | 13µM* | . | . | -24%
C=CCn1c(-c2cccc(OC)c2)n[nH]c1=S | 10 | 10% | ? | 4 | -3% | 7.1µM*
Cc1ccc(NC(=O)CN(C)Cc2nc3ccccc3c(=O)[nH]2)c(Br)c1 | -3 | 1% | ? | -20 | 0% | 11µM*
O/N=C/c1ccnc(SCc2ccccc2)n1 | 6 | 2% | 3.5µM* | -9 | . | 0.56µM*
COc1ccccc1NC(=O)C(=O)N/N=C/c1cccs1 | -3 | 0% | 3.2µM* | -5 | . | 2µM*
COc1ccc(C2c3ccc4ccccc4c3Oc3ncn(CCN(C)C)c(=N)c32)cc1 (stereo unspecified) | -9 | . | ? | -6 | 0% | 32µM*
Cc1nonc1OCCNCc1c(C(=O)N2CCCCCCC2)nc2ccc(Cl)cn12 | . | 7% | -13% | 4 | -8% | 46%
Oc1ccc(-c2cn3ccccc3n2)cc1O | . | . | -24% | -9 | -3% | -40%
S=C(NCCc1cccc(Cl)c1)NCc1ccccc1 | . | . | ? | . | -3% | 8.9µM*
CC(=O)N1CCN(c2ccc(NC(=O)c3cc4ccccc4o3)cc2)CC1 | . | . | 21% | -6 | -2% | ?
CCc1ccc(NC(=O)CSc2nc(C)cs2)cc1 | -19 | . | . | -13 | . | .
Cc1cc(NC(=O)CSc2nnc(C)o2)no1 | -86* | . | 7% | ? | 1% | -2%
Cc1ccc(C)c(-n2c(-c3ccncc3)n[nH]c2=S)c1 | -22 | 8% | -28% | -11 | -6% | 10µM*
S=c1[nH]nc(C2CCCCC2)n1/N=C/c1ccco1 | 7 | 2% | ? | -2 | 10% | ?
SMILES | CtBP-E1A inh | CBFb RUNX1 block | Gal4-VP16 FLuc | Six1-Eya2 inh | MBNL1-CUG inh | RORg inh
Cc1cc(C)c(OCC(=O)Nc2nnc(-c3ccco3)o2)c(C)c1 | 0 | -12% | ? | 17 | -4% | 13µM*
O=C(N/N=C/c1ccccn1)c1ccco1 | ? | -6% | -9% | ? | 13% | -18%
O=S(=O)(Nc1ccncc1)c1ccc(Cl)c(Cl)c1 | -3 | . | -15% | 0 | -7% | 9%[1.91 µM]
COc1cc(C2C3=C(CC(C)(C)CC3=O)N(C)C3=C2C(=O)CC(C)(C)C3)cc(Br)c1O | . | . | 6% | 17 | 16% | 20%
O=C1CC(=Nc2ccc([N+](=O)[O-])cc2)NN1c1c(Cl)cc(Cl)cc1Cl | -2 | . | . | -14 | . | .
CCc1cccc(C)c1NC(=S)N(CCN(C)C)Cc1cccs1 | -3 | 5% | -9%[10 µM] | 3 | -2% | 11µM*
Cn1cc(-c2nc3ccccc3[nH]2)c2ccccc21 | -7 | 6% | -2% | -9 | -8% | 1%
Cc1ccc(SCC(=O)Nc2nnc(-c3ccco3)o2)cc1 | -25 | . | . | -20 | . | .
CC(=O)c1sc(N/N=C\c2ccccc2O)nc1C | ? | -4% | 4µM* | ? | ? | 1.4µM*
CC1CC(C)CN(C(=O)CCCn2c(=S)[nH]c3ccccc3c2=O)C1 (stereo unspecified) | -2 | 3% | 13µM* | -2 | 0% | 7.9µM*
O=C(NC(=S)Nc1ccc(N2CCCCC2)cc1)c1ccco1 | ? | -25% | 20µM* | ? | 1% | 7.1µM*
CCSc1cnn(-c2ccccc2)c(=O)c1SCC | -5 | 1% | 16% | -1 | ? | ?
CC1(C)CC2CC(C)(CN2S(=O)(=O)c2ccc(C(=O)Nc3ccc(S(=O)(=O)N4CCOCC4)cc3)cc2)C1 (stereo unspecified) | 2 | -4% | ? | -2 | . | ?
O=C(N/N=C/c1ccccn1)c1cc(-c2ccc(Cl)cc2)nc2ccccc12 | 6 | ? | 0.71µM* | -7 | 41% | 0.4µM*
O=C(N/N=C(\Cc1ncc[nH]1)c1ccccc1)c1ccncc1 | -90* | . | -14% | -82* | 9% | -37%
CCCCC(=O)Nc1ccc(N2CCCC2)cc1 | -3 | . | . | -16 | . | .
COc1ccc2[nH]c(C)c(CCNC(=S)Nc3ccccc3OC)c2c1 | . | -22% | -1% | -22 | -11% | 10µM*
COc1ccc(-n2c(=S)[nH]c3cc(C(=O)Nc4cc(C(N)=O)ccc4OC)ccc3c2=O)c(OC)c1 | 1 | . | -3% | -14 | 20% | -56%
C=CCN1C(=O)NC(c2ccccc2)(C(F)(F)F)S/C1=C(\C#N)c1nnc(N2CCOCC2)n1-c1ccccc1 (stereo unspecified) | -16 | 4% | 13µM* | -7 | -13% | 5.6µM*
COc1ccc(CNC(=O)Cn2nc(C(F)(F)F)c(Br)c2C)cc1 | 8 | . | 0% | 2 | 0% | 5%
CN(Cc1ccccc1)S(=O)(=O)c1ccc(NC(=S)NC(=O)C2CCCC2)cc1 | 0 | -3% | ? | -5 | -5% | 5µM*
